Test results reported in ChEMBL document CHEMBL1961873, “Compounds: GSK PKIS; Assays: Nanosyn kinase panel” (2012).

Tests used:
[1] = molecular target: Casein kinase I isoform gamma-2 (Homo sapiens) (UniProt P78368); conditions: at 1 µM
[2] = molecular target: Casein kinase I isoform gamma-3 (Homo sapiens) (UniProt Q9Y6M4); conditions: at 0.1 µM
[3] = molecular target: Casein kinase I isoform gamma-3 (Homo sapiens) (UniProt Q9Y6M4); conditions: at 1 µM
[4] = molecular target: Cyclin-dependent kinase 1 (Homo sapiens) (UniProt P06493); conditions: at 0.1 µM
[5] = molecular target: Cyclin-dependent kinase 1 (Homo sapiens) (UniProt P06493); conditions: at 1 µM
[6] = molecular target: Cyclin-dependent kinase 2 (Homo sapiens) (UniProt P24941); conditions: at 0.1 µM
[7] = molecular target: Cyclin-dependent kinase 2 (Homo sapiens) (UniProt P24941); conditions: at 1 µM
[8] = molecular target: Cyclin-dependent kinase 2 (Homo sapiens) (UniProt P24941); conditions: at 0.1 µM; remark: listed apart in the source
[9] = molecular target: Cyclin-dependent kinase 2 (Homo sapiens) (UniProt P24941); conditions: at 1 µM; remark: listed apart in the source
[10] = molecular target: T1, CDK3/Cyclin E (Homo sapiens) (UniProt P24864+Q00526); conditions: at 0.1 µM
[11] = molecular target: T1, CDK3/Cyclin E (Homo sapiens); conditions: at 1 µM
[12] = molecular target: Cyclin-dependent kinase 4 (Homo sapiens) (UniProt P11802); conditions: at 0.1 µM
[13] = molecular target: Cyclin-dependent kinase 4 (Homo sapiens) (UniProt P11802); conditions: at 1 µM
[14] = molecular target: Cyclin-dependent kinase 5 (Homo sapiens) (UniProt Q00535); conditions: at 0.1 µM
[15] = molecular target: Cyclin-dependent kinase 5 (Homo sapiens) (UniProt Q00535); conditions: at 1 µM
[16] = molecular target: Cyclin-dependent kinase 6 (Homo sapiens) (UniProt Q00534); conditions: at 0.1 µM
[17] = molecular target: Cyclin-dependent kinase 6 (Homo sapiens) (UniProt Q00534); conditions: at 1 µM
[18] = molecular target: Dual specificity protein kinase CLK2 (Homo sapiens) (UniProt P49760); conditions: at 0.1 µM
[19] = molecular target: Dual specificity protein kinase CLK2 (Homo sapiens) (UniProt P49760); conditions: at 1 µM
[20] = molecular target: Dual specificity protein kinase CLK3 (Homo sapiens) (UniProt P49761); conditions: at 0.1 µM
Dual specificity protein kinase CLK3 (Homo sapiens), sequence (P49761 whole entry, looked up): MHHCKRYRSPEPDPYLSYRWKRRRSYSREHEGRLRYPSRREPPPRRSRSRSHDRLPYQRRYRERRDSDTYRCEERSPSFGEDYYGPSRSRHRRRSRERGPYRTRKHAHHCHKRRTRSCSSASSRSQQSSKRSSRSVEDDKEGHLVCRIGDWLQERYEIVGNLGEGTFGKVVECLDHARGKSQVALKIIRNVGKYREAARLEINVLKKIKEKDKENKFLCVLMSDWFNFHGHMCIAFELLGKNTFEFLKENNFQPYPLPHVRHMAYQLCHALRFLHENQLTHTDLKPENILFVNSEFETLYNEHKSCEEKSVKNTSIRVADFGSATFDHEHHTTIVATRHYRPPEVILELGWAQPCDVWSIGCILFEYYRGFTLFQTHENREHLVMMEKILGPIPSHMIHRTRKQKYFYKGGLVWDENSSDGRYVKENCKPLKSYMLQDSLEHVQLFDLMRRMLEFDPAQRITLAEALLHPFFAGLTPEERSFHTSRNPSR

Cyclin-dependent kinase 5 (Homo sapiens), sequence (Q00535 whole entry, looked up): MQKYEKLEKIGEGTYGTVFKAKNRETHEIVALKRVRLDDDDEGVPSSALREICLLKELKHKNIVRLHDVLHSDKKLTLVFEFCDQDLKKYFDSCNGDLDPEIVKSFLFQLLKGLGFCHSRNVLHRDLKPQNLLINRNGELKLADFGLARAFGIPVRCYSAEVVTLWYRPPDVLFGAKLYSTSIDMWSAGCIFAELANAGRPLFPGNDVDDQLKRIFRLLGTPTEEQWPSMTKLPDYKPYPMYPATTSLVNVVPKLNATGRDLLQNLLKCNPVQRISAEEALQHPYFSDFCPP
Cyclin-dependent kinase 6 (Homo sapiens), sequence (Q00534 whole entry): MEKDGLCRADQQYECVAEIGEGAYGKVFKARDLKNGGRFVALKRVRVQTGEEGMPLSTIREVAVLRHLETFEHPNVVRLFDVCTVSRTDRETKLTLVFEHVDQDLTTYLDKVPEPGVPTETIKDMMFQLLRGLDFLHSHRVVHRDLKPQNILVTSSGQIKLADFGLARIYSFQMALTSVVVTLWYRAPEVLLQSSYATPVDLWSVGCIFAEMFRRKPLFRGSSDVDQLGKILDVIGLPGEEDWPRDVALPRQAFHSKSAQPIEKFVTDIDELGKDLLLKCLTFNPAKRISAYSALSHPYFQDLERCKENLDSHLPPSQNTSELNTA
Cyclin-dependent kinase 4 (Homo sapiens), sequence (P11802 whole entry): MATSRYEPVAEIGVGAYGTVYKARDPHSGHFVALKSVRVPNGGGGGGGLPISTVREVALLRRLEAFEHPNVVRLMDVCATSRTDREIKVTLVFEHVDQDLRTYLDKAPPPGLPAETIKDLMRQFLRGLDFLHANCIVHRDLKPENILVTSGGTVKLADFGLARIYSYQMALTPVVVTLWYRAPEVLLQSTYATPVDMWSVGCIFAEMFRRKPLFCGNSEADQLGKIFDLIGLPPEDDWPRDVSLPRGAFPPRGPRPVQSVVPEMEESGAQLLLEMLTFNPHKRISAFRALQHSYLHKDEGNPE
Cyclin-dependent kinase 1 (Homo sapiens), sequence (P06493 whole entry, looked up): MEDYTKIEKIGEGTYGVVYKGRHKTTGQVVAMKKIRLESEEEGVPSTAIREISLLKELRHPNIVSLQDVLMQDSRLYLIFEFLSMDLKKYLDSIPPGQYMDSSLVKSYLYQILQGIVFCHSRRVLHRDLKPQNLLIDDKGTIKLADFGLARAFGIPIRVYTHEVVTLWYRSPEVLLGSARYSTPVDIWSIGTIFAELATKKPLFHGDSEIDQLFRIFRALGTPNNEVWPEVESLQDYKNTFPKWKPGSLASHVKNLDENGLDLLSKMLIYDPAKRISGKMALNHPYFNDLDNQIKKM
Casein kinase I isoform gamma-2 (Homo sapiens), sequence (P78368 whole entry, looked up, canonical isoform): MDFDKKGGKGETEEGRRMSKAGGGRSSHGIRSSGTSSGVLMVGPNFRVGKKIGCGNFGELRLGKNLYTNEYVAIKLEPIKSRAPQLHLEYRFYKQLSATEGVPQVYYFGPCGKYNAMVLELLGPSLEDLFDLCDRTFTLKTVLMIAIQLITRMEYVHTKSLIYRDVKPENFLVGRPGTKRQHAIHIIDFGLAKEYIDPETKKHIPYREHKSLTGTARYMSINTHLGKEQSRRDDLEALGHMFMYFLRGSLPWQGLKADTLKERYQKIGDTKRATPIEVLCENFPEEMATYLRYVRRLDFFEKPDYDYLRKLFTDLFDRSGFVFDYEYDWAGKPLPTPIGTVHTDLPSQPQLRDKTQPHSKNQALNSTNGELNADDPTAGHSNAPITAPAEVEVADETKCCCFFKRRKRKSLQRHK
Dual specificity protein kinase CLK2 (Homo sapiens), sequence (P49760 whole entry, looked up): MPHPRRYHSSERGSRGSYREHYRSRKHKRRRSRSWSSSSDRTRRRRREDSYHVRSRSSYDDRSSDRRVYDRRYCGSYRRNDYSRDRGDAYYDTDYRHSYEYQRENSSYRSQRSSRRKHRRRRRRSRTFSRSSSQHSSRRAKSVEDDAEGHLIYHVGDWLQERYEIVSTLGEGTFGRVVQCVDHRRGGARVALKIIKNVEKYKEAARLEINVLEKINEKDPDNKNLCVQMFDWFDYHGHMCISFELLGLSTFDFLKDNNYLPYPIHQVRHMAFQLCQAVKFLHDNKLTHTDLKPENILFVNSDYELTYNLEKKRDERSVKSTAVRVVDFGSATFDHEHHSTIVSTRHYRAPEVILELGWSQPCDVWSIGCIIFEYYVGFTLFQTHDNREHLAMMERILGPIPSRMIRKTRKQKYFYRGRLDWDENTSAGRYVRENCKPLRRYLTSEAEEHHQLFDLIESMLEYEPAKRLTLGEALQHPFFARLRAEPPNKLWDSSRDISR
Casein kinase I isoform gamma-3 (Homo sapiens), sequence (Q9Y6M4 whole entry, looked up, canonical isoform): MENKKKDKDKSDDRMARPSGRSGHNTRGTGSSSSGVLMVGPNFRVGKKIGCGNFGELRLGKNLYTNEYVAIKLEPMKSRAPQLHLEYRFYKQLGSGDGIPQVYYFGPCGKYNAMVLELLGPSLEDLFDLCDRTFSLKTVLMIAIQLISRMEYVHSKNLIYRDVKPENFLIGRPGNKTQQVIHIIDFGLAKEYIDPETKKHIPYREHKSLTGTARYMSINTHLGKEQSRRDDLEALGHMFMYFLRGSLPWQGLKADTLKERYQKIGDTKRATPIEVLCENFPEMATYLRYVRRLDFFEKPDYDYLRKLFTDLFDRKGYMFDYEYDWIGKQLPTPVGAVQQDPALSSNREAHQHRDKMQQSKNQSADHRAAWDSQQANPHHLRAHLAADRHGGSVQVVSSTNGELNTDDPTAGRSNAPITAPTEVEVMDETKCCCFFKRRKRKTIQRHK
T1 sequence (P24864 whole entry, looked up): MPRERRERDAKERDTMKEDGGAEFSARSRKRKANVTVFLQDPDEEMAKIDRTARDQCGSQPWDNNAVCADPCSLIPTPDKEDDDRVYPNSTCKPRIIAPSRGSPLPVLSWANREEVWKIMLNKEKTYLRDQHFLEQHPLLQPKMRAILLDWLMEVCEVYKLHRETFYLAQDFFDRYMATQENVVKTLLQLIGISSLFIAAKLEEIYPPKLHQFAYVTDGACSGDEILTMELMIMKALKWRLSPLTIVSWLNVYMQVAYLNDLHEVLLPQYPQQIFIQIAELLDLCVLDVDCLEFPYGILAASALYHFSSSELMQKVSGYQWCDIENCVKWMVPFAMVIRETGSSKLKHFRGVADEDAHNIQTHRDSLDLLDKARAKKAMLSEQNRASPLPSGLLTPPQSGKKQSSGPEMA
T1 sequence (Q00526 whole entry, looked up): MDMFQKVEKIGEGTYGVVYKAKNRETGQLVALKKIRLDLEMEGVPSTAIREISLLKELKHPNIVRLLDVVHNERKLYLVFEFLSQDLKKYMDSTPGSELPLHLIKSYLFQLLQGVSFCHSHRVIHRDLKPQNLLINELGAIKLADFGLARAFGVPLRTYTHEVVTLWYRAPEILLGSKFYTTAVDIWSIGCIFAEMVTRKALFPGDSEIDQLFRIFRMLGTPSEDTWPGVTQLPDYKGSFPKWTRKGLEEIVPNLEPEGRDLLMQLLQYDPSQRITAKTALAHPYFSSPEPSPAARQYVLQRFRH

Row | SMILES | inhibition [1] [%] | inhibition [2] [%] | inhibition [3] [%] | inhibition [4] [%] | inhibition [5] [%] | inhibition [6] [%] | inhibition [7] [%] | inhibition [8] [%] | inhibition [9] [%] | inhibition [10] [%] | inhibition [11] [%] | inhibition [12] [%] | inhibition [13] [%] | inhibition [14] [%] | inhibition [15] [%] | inhibition [16] [%] | inhibition [17] [%] | inhibition [18] [%] | inhibition [19] [%] | inhibition [20] [%]
1 | Cc1ccc2c(c1)/C(=N/Nc1ccc(S(N)(=O)=O)cc1)C(=O)N2 | 0.86 | 1.81 | -0.55 | 3.51 | 23.4 | 27 | 69.6 | 35 | 74.2 | 14.9 | 57.3 | 1.36 | 16.9 | 9.16 | 45.2 | -2.12 | 36.9 | 1.98 | 3.06 | -1.33
2 | C[C@@H](Oc1cc(-n2cnc3ccc(OC[C@@H](O)CO)cc32)sc1C(N)=O)c1ccccc1Cl | -0.43 | -1.73 | 1.34 | 0.5 | 3.21 | 1.64 | 2.63 | -2.32 | 3.99 | 1.36 | 1.56 | -0.86 | 0.89 | 0.29 | 1.88 | -1.79 | -0.4 | 1.72 | 7.52 | 0.13
3 | COC(=O)c1ccc2c(c1)C(=Cc1cc(Br)c(O)c(Br)c1)C(=O)N2 | 6.12 | 3.75 | 5.04 | 1.54 | 2.24 | 8.07 | 7.32 | 2.47 | 4.31 | -5.06 | -1.48 | 3.47 | 4.69 | 1.03 | 2.5 | -4.09 | -4.12 | 8.63 | 50.1 | 0.44
4 | O=S(=O)(CCOCc1ccc(-c2ccc3ncnc(Nc4ccc(OCc5cccc(F)c5)c(Cl)c4)c3c2)o1)c1ccccc1 | 1.75 | 0.25 | 0.46 | 3.78 | 4.97 | 2.29 | 2.76 | 4.07 | 6.29 | -0.59 | -2.84 | 0.35 | 4.69 | 4.26 | 5.68 | 0.17 | 3.76 | -0.59 | 1.39 | 0.11
5 | Cc1ccc(O)cc1Nc1ccnc2ccc(S(C)(=O)=O)cc12 | 6.1 | 3.71 | 9.28 | 1.72 | -1.86 | 2.82 | 4.49 | 4.22 | 4.92 | 2.71 | -3.13 | 3.24 | 4.37 | 0.36 | 2.61 | -4.64 | 3.72 | 2.47 | 7.17 | 1.75
6 | Cc1cc(Cl)cc2c1NC(=O)C2=NNc1ccc(S(N)(=O)=O)cc1 | 1.54 | -0.43 | 0.95 | 1.08 | 1.91 | 1.27 | 2.22 | 1.42 | 4.71 | 3.25 | -0.36 | 0.78 | 3.56 | 0.57 | 2.28 | 2.2 | 3.46 | 0.86 | 2.34 | 0.9
7 | NS(=O)(=O)c1ccc(Nc2cc(-c3cccc(O)c3)n[nH]2)cc1 | 5.96 | 7.49 | 2.14 | 2.03 | 12.9 | 16.7 | 78.1 | 16.5 | 56 | 5.95 | 28.8 | 3.25 | 9.51 | 5.69 | 31.5 | 2.31 | 21.3 | 3.77 | 2.54 | 1.95
8 | NS(=O)(=O)c1cccc(-c2cc3ccncc3cc2OCc2ccccc2)c1 | 4.41 | 4.33 | 2.71 | 2.03 | 2.22 | 1.1 | 3.16 | 5.88 | 6.78 | 3.65 | 0.51 | 3.55 | 6.33 | 1.96 | 3.2 | -1.23 | 10.9 | 1.16 | 1.27 | 1.46
9 | OCc1ccc(-c2nc(-c3ccccn3)c(-c3ccc4c(c3)OCO4)[nH]2)cc1 | 4.06 | 3.67 | 4.78 | 0.21 | 1.4 | 1.49 | -2.92 | 3.56 | 4.52 | 1.69 | 1.76 | 2.89 | 3.75 | 0.69 | 1.21 | -1 | 2.55 | 1.74 | 4.27 | 1.94
10 | NC(=O)c1cccc(Nc2nccc(Nc3cccc(F)c3)n2)c1 | 1.73 | 0.99 | 0.09 | 1.24 | 3.33 | 2.07 | 4.6 | 0.92 | 5.16 | 0.62 | 3.01 | 0.31 | 2.2 | 0.58 | 3.99 | -1.89 | 0.33 | 0.31 | 5.73 | -0.43
11 | COc1cccc(-n2ncc3c(N/N=C/c4ccc(C)cc4)ncnc32)c1 | 12 | 6.01 | 8.48 | 4.4 | 8.17 | 5.82 | 11 | 2.46 | 7.81 | -3.32 | -1.25 | 3.51 | 7.43 | 2.17 | 6.59 | -2.39 | -0.54 | -0.41 | 6.42 | 1.22
12 | COc1cc2ncn(-c3cc(OCc4ccccc4S(C)(=O)=O)c(C#N)s3)c2cc1OC | 3.78 | 2.68 | 2.61 | 1.59 | 6.07 | 2.46 | 5.28 | 4.39 | 5.94 | 0.41 | 2.11 | 3.64 | 3.7 | 1.86 | 3.42 | 6.66 | 3.82 | 0.22 | 10.8 | 2.39
13 | CC(C)c1ccc2c(c1)NC(=O)/C2=N/Nc1ccc(S(N)(=O)=O)cc1 | 0.09 | 1.05 | 0.02 | 2.52 | 6.84 | 5.99 | 28.9 | 3.16 | 18.9 | 1.54 | 6.26 | 0.37 | 7.65 | 1.59 | 5.95 | 3.38 | 28.6 | -0.26 | -1.61 | -0.29
